Bioassay records as filed in PubChem BioAssay.
HCMV inh: qHTS Assay for inhibitors of the human cytomegalovirus (HCMV) | HFF cells, HCMV-luciferase reporter, 72 h; stronger effect = lower value | activity change, negative = inhibition, % at 57.5 µM | 410,000 tested, 4.5% active; in the data active = activity change below about -60%; inconclusive = no clear call, values can overlap the other calls; inactive = above about -39%
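Two compound doses tested in HFFs infected with HCMV-luciferase, MOI 1 PFU/cell, 72 h at 37C. Lysate luminescence read with OneGlo; data normalized against buffer-only and 10uM Salinomycin inhibitor controls.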
Pf growth 48h: Primary qHTS for delayed death inhibitors of the malarial parasite plastid, 48 hour incubation; P. falciparum luciferase growth in erythrocytes, 48 h; Potency, µM (highest dose often 28.7 µM), for inactives: at the top dose activity change, negative = inhibition, hits mostly inhibitors; 310,000 tested, 5.9% active; AID 504832, 2011; note: potency is the fitted concentration of half-maximal effect
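Luciferase-expressing P. falciparum in infected erythrocytes (2% hematocrit, 0.1% parasitemia final) in RPMI 1640/0.5% Albumax were exposed to compound for 48 hours at 37 C, 5% CO2; growth read as luminescence.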
Lassa entry inh: qHTS for Inhibitors of binding or entry into cells for Lassa Virus; Lassa virus pseudotype entry inhibition, cell reporter; Potency, µM (top dose mostly 37.9 µM), inactives show top-dose activity change, negative = inhibition, hits mostly inhibitors; 300,000 tested, 1.2% active; calls by dose curve; tested in HEK293 cells; note: potency is the fitted concentration of half-maximal effect; nearly all actives have a fitted effect of over 50% in size
HCV inh: qHTS Assay for Inhibitors of Hepatitis C Virus (HCV); Huh7.5.1 HCVcc-Cre infection, luciferase reporter, 44 h; Potency, µM (highest dose often 41.8 µM), for the others: at the highest dose activity change, negative = inhibition, actives largely listed as inhibitors; 340,000 tested, 3.4% active; note: potency is the fitted concentration of half-maximal effect
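Cells (1,000/well) were plated 4 h before compound, then infected with HCVcc-Cre virus (~0.5 moi). After 44 h further culture, infection was read as luciferase luminescence following a 15 min substrate incubation at room temperature.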
Marburg entry inh: qHTS for inhibitors of binding or entry into cells for Marburg Virus | Potency, µM (titrated, usually from 37.8 µM), without a hit: at the top dose activity change, negative = inhibition, usual class: inhibitors | Marburg virus pseudotyped entry inhibition, cell reporter | 300,000 tested, 1.8% active; calls by dose curve; tested in HEK293 cells; note: potency is the fitted concentration of half-maximal effect
Pf growth 96h: Primary qHTS for delayed death inhibitors of the malarial parasite plastid, 96 hour incubation. Potency, µM (highest dose often 28.7 µM), inactives show top-dose activity change, negative = inhibition, hits mostly inhibitors. P. falciparum luciferase reporter growth, 96 h. AID 504834, 2011. 320,000 tested, 6.9% active; note: potency is the fitted concentration of half-maximal effect
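P. falciparum expressing integrated firefly luciferase, in erythrocytes at 2% hematocrit, 0.05% parasitemia, incubated with compounds 96 h at 37 C, 5% CO2. Growth inhibition read as loss of luminescence; two-generation exposure targets delayed-death apicoplast inhibitors.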
* = called active by the depositor; ? = inconclusive; / = no result shown; ! = not confirmed by another sample; [ ] = dose if it differs, or a comment. This is a sample that favours compounds with a hit; in the whole collection about 14% have one here. Unless noted, calls come from the whole dose curve; as a rule, active = well fitted inhibition curve with a large enough effect; inconclusive = small, poorly fitted or top-dose-only effect, or another doubt; inactive = no such curve, though single readings can be large or run the other way. % is set by controls: 0 for no effect and ±100 for the full control effect.

SMILES | HCMV inh | Pf growth 48h | Lassa entry inh | HCV inh | Marburg entry inh | Pf growth 96h
COC(=O)C1=C(C)NC(=O)/C1=C\c1cc(C)n(-c2ccccc2)c1C | -6 | 0% | ? | -15% | 7.9µM* | ?
Cn1c(=N)n(CC(=O)c2ccc(Br)s2)c2ccccc21 | 6 | / | ? | ? | ? | -65%
COc1ccccc1Cc1c(-c2ccc(F)cc2)nc2c3ccccc3ccn12 | 35 | / | / | / | / | /
COc1ccccc1CCNC(=O)C1CCN(c2nnc(C)c3c(C)n(-c4ccc(C)cc4)nc23)CC1 | -93*! | ? | ? | ? | / | ?
CN(C)c1nc(N(C)C)nc(N(C#N)CCOc2ccccc2)n1 | -23 | ? | -20% | 11µM* | -23% | ?
COc1ccc(NC(=O)c2oc3ccc(S(=O)(=O)N4CCCCC4)cc3c2C)cc1 | -34 | / | ? | / | / | /
Cc1ccc(CN2CCNC(=O)C2CC(=O)NCc2cc(C)n(C)n2)cc1 (stereo not drawn) | 26 | 14% | -6% | 9% | -8% | ?
O=C(c1ccccc1)c1coc2c1C(=O)c1ccccc1C2=O | 72 | ? | / | 0% | ? | -16%
CCCCCCCCNc1ncnc2ccccc12 | / | / | ? | 0.79µM* | ? | 5.2µM*
CCOC(=O)c1c(NC(=O)/C=C/C(=O)O)sc(C)c1-c1ccc(C)c(C)c1 | -27 | 9.3µM* | ? | -1% | ? | 17%
CC(C)N1C(=O)NC(=O)C2(Cc3cc([N+](=O)[O-])ccc3N(C)C2c2ccccc2)C1=O (stereo not drawn) | 21 | ? | -3% | ? | ? | 12µM*
CCOC(=O)c1c(S(=O)(=O)N2CCCCC2C)c(C)n(C)c1C (stereo not drawn) | -39 | 13% | / | 20% | / | 1.7µM*
CCOC(=O)C1CCCN(C(=O)C2CCN(c3nnc(C)c4c(C)n(-c5ccccc5)nc34)CC2)C1 (stereo not drawn) | -4 | / | 8%[46.1 µM] | / | / | /
CCCCNc1c(-c2ccc(SC3CCCCC3)cc2)nc2cnccn12 | 51 | / | / | 1% | / | /
Cn1c(=NC(=O)CS(=O)(=O)c2ccccc2)sc2cc([N+](=O)[O-])ccc21 | -87* | 12µM* | -2% | -12% | 6%[46.1 µM] | ?
Cc1cc(C)nc(NCCCc2ccccc2)n1 | -15 | -27% | -2% | 1% | -6% | 13µM*
CC(=O)c1c(O)cc(O)cc1CC(=O)O | -10 | 42% | / | 0.89µM* | / | ?
CC(C)(C)C(=O)NC(NC(=O)C(C)(C)C)c1ccc([N+](=O)[O-])cc1 | -24 | -2% | 4% | 27% | 40% | -12%
CN1c2ccc([N+](=O)[O-])cc2CC2(C(=O)NC(=O)N(c3ccccc3)C2=O)C1c1ccccc1 (stereo not drawn) | -16 | 3.3µM* | -11% | 11% | ? | 2.9µM*
COc1cccc(CNC(=O)C(C)n2c(=O)cc(-c3ccccc3)c3c(C)nn(C)c32)c1 (stereo not drawn) | -6 | / | -9%[46.1 µM] | / | / | /
Cc1ccc2c(=O)cc(CSCC(=O)Nc3nnc(C)s3)[nH]c2c1 | -2 | / | 2%[46.1 µM] | / | / | /
Cc1ccc(-n2ncc(C(=O)NCc3ccccc3C)c2-n2cccc2)cc1 | ? | / | 3%[46.1 µM] | / | / | /
C=CCNC(=O)/C(C#N)=C/c1c(N2CCN(c3ccc(OC)cc3)CC2)nc2c(C)cccn2c1=O | -10 | 13µM* | / | -12% | / | ?
Cc1[nH]n(-c2ccc(Cl)c(Cl)c2)c(=O)c1CCO | -26 | ? | -16% | 3% | ? | ?
Cc1ccc(NC(=O)c2cccc(-n3cnnn3)c2)cc1Cl | 27 | 9.3µM* | / | -23% | / | ?
SMILES | HCMV inh | Pf growth 48h | Lassa entry inh | HCV inh | Marburg entry inh | Pf growth 96h
Cc1ccc(S(=O)(=O)N2CCC(=O)N([C@H](COCc3cccc(C)c3)C(C)C)CC2)cc1 | -22 | / | / | / | ? | /
CCOc1ccccc1NC(=O)Cn1c(=O)n(CC(=O)NCc2ccccc2Cl)c(=O)c2sccc21 | 23 | / | 0%[46.1 µM] | / | ? | /
Cc1cnn(-c2cc(N/N=C/c3ccccc3F)ncn2)c1 | 2 | 25% | 3% | 1% | 4% | 13µM*
Cc1nc2ccc(S(=O)(=O)CCC(=O)Nc3ccc(Cl)cc3)cc2s1 | 8 | / | 6%[46.1 µM] | / | / | /
Cc1nn(Cc2ccc(Cl)cc2Cl)c(C)c1NC(=O)c1ccc(COc2cc(Cl)ccc2Cl)o1 | -40 | ? | -17% | ? | ? | ?
O=C1NC(=Nc2ccccc2)S/C1=C\c1cccnc1 | -18 | -29% | / | 7% | / | -29%
Cc1ccc(Nc2nc(-c3ccc(S(=O)(=O)N4CCOCC4)cc3)cs2)cc1Cl | -74* | 10µM* | -5% | 9% | ? | -11%
Cc1nc2nc(CNC(=O)c3cccc(F)c3)nn2c(C)c1CCC(=O)Nc1ccc(F)cc1 | -10 | / | 7%[46.1 µM] | / | ? | /
Cc1cc(C)nc(NC(N)=NCCc2ccccc2)n1 | -96* | / | ? | 11µM* | 7.1µM* | /
CC[C@@]12C(=O)N(c3cccc(F)c3)C(=O)N1[C@H](c1ccc(Cl)cc1)[C@@H]1C(=O)N(C3CCCCC3)C(=O)[C@@H]12 | ? | ? | / | -18% | / | ?
CCN(CC)S(=O)(=O)c1cc(NC(=O)CCn2[nH]c(=O)ccc2=O)ccc1C | 6 | / | / | 4% | / | /
CC(CCN1CCCc2nc(C)c(C)cc21)=NOC[C@@H](O)[C@H]1O[C@@H]2OC(C)(C)O[C@H]2[C@@H]1O | / | / | ? | / | -8%[14.2 µM] | /
CCOC(=O)c1cc(-c2ccccc2)sc1NC(=O)C(C)OC(=O)c1cccnc1OCC (stereo not drawn) | -39 | 12% | -21% | 3.5µM* | ? | 35%
O=C(O)c1c(Cl)c(Cl)c(Cl)c(Cl)c1-c1c2cc(I)c(=O)c(I)c-2oc2c(I)c(O)c(I)cc12 | ? | -7% | ? | / | 47% | -26%
N#Cc1ccccc1-c1csc(N2CCC(C(N)=O)CC2)n1 | / | 9% | / | / | / | 7%
Cc1ccc(C)c(N2CCN(C(=O)Cn3c(-c4cccs4)cc4ccccc43)CC2)c1 | 5 | / | ? | / | / | /
CC(NC=C1C(=O)OC(C)(C)OC1=O)C(=O)O (stereo not drawn) | 66 | 23% | / | 14% | / | 9.3µM*
CCN1[C@H](C(=O)OC)[C@@H](CO)[C@@H]2Cn3c(ccc(Br)c3=O)[C@@H]21 | 20 | / | / | / | / | /
COc1ccc(N(CC(=O)NCc2ccncc2)S(=O)(=O)c2ccc(C)c([N+](=O)[O-])c2)cc1 | 9 | 1.9µM* | / | -17% | / | -1%
